Laboratory results from PubChem BioAssay (Tox21).
Several values for one entry are separate records, joined by “and”; a condition that tells them apart may be missing. Equal values may be shown once. Records with an inconclusive call do not appear. Where a structure was tested more than once in an assay, its records may differ in their call. Activity calls are given as the source filed them. The call rests on the fitted dose curve.
On the % scale 0 is the no-effect control and ±100 the full control effect; potency means the concentration at half of the fitted maximal effect.

Assay: p53 small molecule agonists, cell-based qHTS assay with human liver microsomes: qHTS cell viability counter screen (AID 1963579); further: nearly all actives have a fitted effect of over 45% in size
Conditions: p53RE-bla HCT-116 viability, ATP luminescence, 16 h, HLM; series mostly up to 66 µM; activity change, negative = cytotoxicity: at the top concentration
From the text: National Center for Advancing Translational Sciences [NCATS]
Division of Preclinical Innovation [DPI]
U.S. Environmental Protection Agency [EPA]
National Institutes of Environmental Health Sciences [NIEHS]
National Toxicology Program [NTP]
U.S. Food and Drug Administration [FDA]
p53, a tumor suppressor protein, is activated following cellular insult, including DNA damage and other cellular stresses. The activation of p53 regulates cell fate by inducing DNA repair, cell cycle arrest, apoptosis, or cellular senescence. The activation of p53, therefore, is a good indicator of DNA damage and other cellular stresses. […] The activation of the reporter gene under culture conditions can be detected by fluorescence intensity. This cell line was used to screen the Tox21 10K compound library in the condition of presence of human liver microsomes and to identify agonists that activate the p53 signaling pathway after in vitro metabolic activation (Ooka et al., Archive of Toxicology 96:1975-1987, 2022).
Tox21 Assay Protocol Summary:
The p53RE-bla cells were dispensed at 4,000cells/3ul/well in 1536-well black-clear bottom plates. After the assay plates were incubated at 37 C, 5% CO2 incubator for 5 hours, 23 nL of compounds dissolved in DMSO, positive controls or DMSO only was transferred to the assay plate. Following compound addition, 3 uL of human liver microsomes (XenoTech, Kansas City, KS) at final concentration of 0.5 mg/mL and 1uL of B-Nicotinamide adenine dinucleotide 2'-phosphate (NADPH) at final concentration of 0.5 mg/mL were transferred to the assay plate. The plates were incubated at 37 C for 16 hours. 1 uL of LiveBLAzer detection mixture was added to each well and the plates were incubated at room temperature in the dark for 2 h. Fluorescence intensity at 460 and 530 nm emission and 405 nm excitation were measured by an Envision plate reader. For cell viability readout that measures cytotoxicity, 4 ul/well of CellTiter-Glo reagent was added into the assay plates using a Flying Reagent Dispenser. After 30 min incubation at room temperature, the luminescence intensity in the plates was measured using a ViewLux plate reader.
For `Cc1oncc1C(=O)Nc1ccc(C(F)(F)F)cc1`, the Potency was 20.4 µM (active) and inactive.
With `Clc1ccccc1-c1nc(-c2ccncc2)no1` the “activity change, negative = cytotoxicity” value was -2.21% [at 30.3 µM] (inactive).
With `CCN(CC)CCN` the “activity change, negative = cytotoxicity” value was 1.1% [at 30.3 µM] (inactive).
With `C/C(Cl)=C/CCl` the “activity change, negative = cytotoxicity” value was -2.51% (inactive).
In the case of `CCCCCCCCSCC`, the “activity change, negative = cytotoxicity” value is reported as 5.55% (inactive).
For `Nc1c(Br)cc([N+](=O)[O-])cc1Br`, the “activity change, negative = cytotoxicity” value was -0.756% (inactive).
With `CC1CCC(C(C)C)C(O)C1` (stereo not given) the Potency was “inactive”.
For `CN(C)c1ccc(/C=C/c2ccc([N+](=O)[O-])cc2)cc1`, the activity change, negative = cytotoxicity was 0.0681% [at 5.99 µM] (inactive).
In the case of `CCOc1ccccc1OCC`, the “activity change, negative = cytotoxicity” value is reported as 5.04% (inactive).
For `CCC(=O)c1ccc(O)cc1`, the “activity change, negative = cytotoxicity” value was -7% [at 30.3 µM] (inactive).
In the case of `NC(=O)c1cccc([N+](=O)[O-])c1`, the “activity change, negative = cytotoxicity” value is reported as 1.33% (inactive).
In the case of `CCn1cc(C(=O)O)c(=O)c2cc3c(cc21)OCO3`, the Potency is reported as “inactive”.
With `CCCc1ccc(N)cc1` the “activity change, negative = cytotoxicity” value was -7.72% (inactive).
With `OCCOc1ccc(OCCO)cc1` the “activity change, negative = cytotoxicity” value was 4.28% (inactive).
For `COc1ccc2cc(C=O)ccc2c1`, the “activity change, negative = cytotoxicity” value was 1.04% [at 30.3 µM] (inactive).
For `Cc1ccccc1OCC(O)CO` (stereo not given), the “activity change, negative = cytotoxicity” value was 4.33% [at 30.3 µM] (inactive).
For `c1cc(C(c2ccc(OCC3CO3)cc2)C(c2ccc(OCC3CO3)cc2)c2ccc(OCC3CO3)cc2)ccc1OCC1CO1` (stereo not given), the Potency was “inactive”.
With `CC(C)N=C(N)/N=C(\N)Nc1ccc(Cl)cc1` the “activity change, negative = cytotoxicity” value was 1.79% [at 30.3 µM] (inactive).
With `CC1CC(=O)CC(C)(C)C1` (stereo not given) the “activity change, negative = cytotoxicity” value was 3.33% (inactive).
In the case of `C=C(C)C(=O)OCCCCCCOC(=O)C(=C)C`, the “activity change, negative = cytotoxicity” value is reported as 3.06% (inactive).
For `Cc1ccc2n[nH]nc2c1`, the “activity change, negative = cytotoxicity” value was 1.86% (inactive).
In the case of `CO[Si](CCCNCCN)(OC)OC`, the Potency is reported as “inactive”.
In the case of `CC(C)CCCC(C)CCCC(C)CCCCC(C)CCCC(C)CCCC(C)C` (stereo not given), the “activity change, negative = cytotoxicity” value is reported as -0.56% [at 30.3 µM] (inactive).
In the case of `COc1cccc(OC)c1`, the “activity change, negative = cytotoxicity” value is reported as -8.98% (inactive).
In the case of `CNC(=O)[C@H]1O[C@@H](n2cnc3c(NCc4cc(Cl)ccc4OCc4cc(C)no4)ncnc32)[C@H](O)[C@@H]1N`, the “activity change, negative = cytotoxicity” value is reported as 0.191% (inactive).
In the case of `CN(C)C(=O)Oc1ccc[n+](C)c1`, the “activity change, negative = cytotoxicity” value is reported as 8.19% [at 30.3 µM] (inactive).
In the case of `C[C@]12CC[C@H]3[C@@H](CCC4=CC(=O)CC[C@@]43C)[C@@H]1CC[C@@H]2C(=O)CO`, the Potency is reported as “inactive”.
In the case of `CC(c1cc2ccccc2s1)N(O)C(N)=O` (stereo not given), the Potency is reported as “inactive”.
For `C[C@@H](O)[C@H]1C(=O)N2C(C(=O)O)=C([C@H]3CCCO3)S[C@H]12`, the “activity change, negative = cytotoxicity” value was -2.76% [at 30.3 µM] (inactive).
With `CC(C)(O)C(=O)c1ccc(OCCO)cc1` the “activity change, negative = cytotoxicity” value was -13.4% (inactive).
In the case of `O=Nc1ccc(Nc2ccccc2)cc1`, the Potency is reported as “inactive and 36.3 µM (active)”.
For `CCOc1cc(NC(C)=O)ccc1C(=O)OC`, the “activity change, negative = cytotoxicity” value was -0.345% [at 30.3 µM] (inactive).
With `CC(O)Cn1cnc2c1c(=O)n(C)c(=O)n2C` (stereo not given) the “activity change, negative = cytotoxicity” value was -1.09% [at 30.3 µM] (inactive).
With `O=S(=O)(O)c1ccc2c(N=Nc3ccc(S(=O)(=O)O)c4ccccc34)c(O)c(S(=O)(=O)O)cc2c1` the activity change, negative = cytotoxicity was -6.02% [at 5.99 µM] (inactive).
In the case of `N#CCC(=O)O`, the “activity change, negative = cytotoxicity” value is reported as 1.7% (inactive).
In the case of `C/C=C(\C)C(=O)OC/C=C(\C)CCC=C(C)C`, the “activity change, negative = cytotoxicity” value is reported as -1.82% (inactive).
With `C1COC1` the “activity change, negative = cytotoxicity” value was 4.89% (inactive).
In the case of `CC(C)=CCC/C(C)=C/C#N`, the “activity change, negative = cytotoxicity” value is reported as -17.9% (inactive).
For `CCOC(=O)n1ccn(C)c1=S`, the Potency was “inactive”.
With `CCCN1C=CN(C)C1` the Potency was “inactive”.
